Some test systems named below: ERN1; FER; FES; FGFR1; FGFR2; FGFR3; FGFR4; FGR; FLT1; FLT3-autoinhibited; FLT3; FLT4; FRK.
Conditions in all cases: concentration: 1 μM, replicates: in singlicate; n = 1
The subject of a further assay is T1, ERK1.
T1 construct: gene MAPK3

A further assay concerns T2, ERK2.
T2 construct: gene MAPK1

The next assay concerns T3, ERK3.
T3 construct: gene MAPK6

The subject of a further assay is T4, ERK4.
T4 construct: gene MAPK4

A further assay relates to T5, ERK5.
T5 construct: gene MAPK7

The next assay has as its system T6, ERK8.
T6 construct: gene MAPK15

Another assay has as its system T7, FAK.
T7 construct: gene PTK2
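Note: KINOMEscan kinase panel screen.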

As to `Cl.Cl.NCC(NC(=O)c1cc(-c2ccccc2)c(-c2ccnc3[nH]ccc23)s1)c1ccccc1` (stereo not drawn) [GSK1321561], the “%Inh” value came out at 6% with ERK1; 16% with ERK2; 0% with ERK3; 8% in the assay on ERK4; 0% with ERK5; 0% in the assay with ERK8. The “%Inh” value in the assay on ERN1 is 0%; in the assay on FAK it was 0%; in the assay with FER, 36%; with FES, 0%; in the assay with FGFR1 it was 15%; with FGFR2, 14%. Moreover, the “%Inh” value is on record as 19% with FGFR3; 0% in the assay on FGFR4; 35% in the assay on FGR; 10% in the assay with FLT1; 0% in the assay with FLT3-autoinhibited; 0% with FLT3. Moreover, the entries for the “%Inh” value in the assay with FLT4 and in the assay on FRK were 2% and 72%, respectively.

As for `COC(=O)Nc1nc2ccc(Oc3ccc(NC(=O)Nc4cc(C(F)(F)F)ccc4F)cc3)cc2n1C.Cl` [GW692089], the “%Inh” value is listed as 0% in the assay on ERK1; 0% in the assay with ERK2; 0% with ERK3; 0% with ERK4; 0% with ERK5; 72% with ERK8. Further, the “%Inh” value was found to be 0% in the assay with ERN1; 0% in the assay with FAK; 21% with FER; 3% in the assay on FES; 2% with FGFR1; 0% in the assay with FGFR2. Moreover, the “%Inh” value in the assay with FGFR3 came out at 7%; in the assay on FGFR4, 0%; with FGR, 28%; in the assay on FLT1 it was 89%; in the assay on FLT3-autoinhibited, 3%; in the assay on FLT3, 99%. For the same compound, the “%Inh” value is on record as 87% in the assay on FLT4 and 69% in the assay with FRK.

For `C[C@@H](Oc1cc(-n2cnc3cc(-c4ccnc(NCCS(C)(=O)=O)c4)ccc32)sc1C(N)=O)c1ccccc1Cl` [GSK907232], the “%Inh” value was found to be 0% in the assay on ERK1; 0% in the assay on ERK2; 0% in the assay with ERK3; 19% with ERK4; 0% with ERK5; 76% in the assay on ERK8. Further, the “%Inh” value in the assay with ERN1 is 0%; with FAK, 0%; with FER it was 21%; with FES, 0%; with FGFR1, 66%; with FGFR2, 88%. Also, the “%Inh” value in the assay on FGFR3 was found to be 81%; in the assay on FGFR4, 22%; in the assay on FGR it was 44%; with FLT1, 63%; in the assay with FLT3-autoinhibited, 29%; with FLT3, 98.1%. Further, the figures for the “%Inh” value with FLT4 and in the assay on FRK were 96.6% and 18%, respectively.

`Fc1ccc(-c2ncn(C3CCNCC3)c2-c2ccnc(Oc3ccc(-c4ccccc4)cc3)n2)cc1` [SB-245391]: the “%Inh” value in the assay on ERK1 is 47%; in the assay on ERK2, 2%; in the assay on ERK3 it was 0%; with ERK4 it was 15%; in the assay with ERK5, 9%; in the assay with ERK8, 31%. Moreover, the “%Inh” value with ERN1 is on record as 45%; in the assay with FAK, 12%; in the assay on FER, 0%; with FES it was 27%; in the assay on FGFR1, 19%; with FGFR2, 0%. The “%Inh” value with FGFR3 amounted to 0%; in the assay with FGFR4, 59%; in the assay on FGR, 17%; with FLT1, 13%; in the assay with FLT3-autoinhibited, 1%; in the assay with FLT3, 14%. For the same compound, the “%Inh” value in the assay on FLT4 was determined as 5%; in the assay with FRK it was 31%.

`c1ccc(-c2cnc3nccnn23)cc1` [AH20685]: the “%Inh” value amounted to 8% with ERK1; 0% with ERK2; 0% with ERK3; 0% in the assay with ERK4; 0% in the assay with ERK5; 0% in the assay on ERK8. Moreover, the “%Inh” value in the assay with ERN1 came out at 0%; with FAK, 0%; in the assay on FER, 0%; in the assay with FES it was 11%; in the assay on FGFR1, 0%; in the assay on FGFR2, 0%. Also, the “%Inh” value in the assay on FGFR3 is reported as 0%; in the assay on FGFR4 it was 0%; with FGR, 10%; in the assay with FLT1, 0%; with FLT3-autoinhibited, 0%; in the assay with FLT3, 43%. The entries for the “%Inh” value in the assay with FLT4 and in the assay on FRK were 0% and 18%, respectively.

For the compound `CN(C)Cc1ccc(-c2ccc3c(Nc4ccc(Oc5ccccn5)cc4)ccnc3c2)o1` [GW567148], the “%Inh” value with ERK1 was 0%; in the assay with ERK2, 0%; in the assay on ERK3, 0%; in the assay with ERK4, 0%; in the assay with ERK5, 0%; with ERK8, 23%. The “%Inh” value in the assay on ERN1 was determined as 0%; with FAK it was 0%; in the assay with FER, 20%; in the assay with FES, 5%; in the assay with FGFR1, 0%; in the assay with FGFR2, 12%. Besides, the “%Inh” value in the assay with FGFR3 was determined as 5%; in the assay on FGFR4 it was 0%; in the assay on FGR, 81%; in the assay with FLT1 it was 32%; in the assay with FLT3-autoinhibited, 53%; in the assay with FLT3, 95.5%. Moreover, the “%Inh” value was 21% with FLT4 and 25% in the assay on FRK.

On to `Cc1cccc(Nc2nc(N[C@H]3CCNC3)ncc2C(N)=O)c1.Cl` [GSK2197149], for which the “%Inh” value with ERK1 is 1%; with ERK2 it was 0%; in the assay on ERK3, 65%; in the assay with ERK4 it was 25%; in the assay with ERK5, 0%; in the assay on ERK8 it was 12%. The “%Inh” value in the assay with ERN1 was 7%; in the assay on FAK it was 0%; in the assay with FER, 69%; with FES, 0%; with FGFR1, 0%; in the assay with FGFR2 it was 0%. The “%Inh” value turned out to be 3% in the assay on FGFR3; 0% with FGFR4; 82% in the assay with FGR; 24% in the assay with FLT1; 82% in the assay with FLT3-autoinhibited; 80% in the assay on FLT3. Further, the “%Inh” value in the assay on FLT4 is 9%; in the assay on FRK it was 15%.

Turning to `NCCCC(NC(=O)c1cc(Br)c(-c2ccnc3[nH]ccc23)s1)c1ccccc1.O=C(O)C(F)(F)F.O=C(O)C(F)(F)F` (stereo not drawn) [GSK1287544], the “%Inh” value with ERK1 is 12%; in the assay with ERK2, 22%; with ERK3, 0%; with ERK4, 0%; in the assay on ERK5, 0%; with ERK8 it was 43%. Also, the “%Inh” value in the assay on ERN1 stood at 22%; with FAK, 0%; with FER, 0%; in the assay on FES, 1%; with FGFR1, 52%; with FGFR2 it was 16%. For the same compound, the “%Inh” value with FGFR3 is 30%; with FGFR4, 18%; in the assay with FGR, 24%; in the assay on FLT1, 60%; in the assay with FLT3-autoinhibited, 6%; with FLT3 it was 83%. The “%Inh” value with FLT4 came to 38%; with FRK it was 2%.

Regarding `CCCCc1nn2ncccc2c1-c1ccnc(Nc2ccc(N3CCN(C)CC3)cc2)n1` [GW684941], the “%Inh” value came to 0% in the assay on ERK1; 0% with ERK2; 46% with ERK3; 0% in the assay with ERK4; 0% in the assay with ERK5; 63% with ERK8. Further, the “%Inh” value with ERN1 came to 0%; with FAK, 0%; in the assay with FER, 47%; in the assay on FES, 14%; in the assay on FGFR1, 97.9%; in the assay with FGFR2 it was 96.9%. Moreover, the “%Inh” value in the assay with FGFR3 is on record as 89%; in the assay on FGFR4, 68%; in the assay with FGR it was 91.9%; with FLT1 it was 98%; with FLT3-autoinhibited, 93.3%; in the assay with FLT3, 99.5%. The “%Inh” value in the assay with FLT4 was 95.6%; in the assay with FRK, 95%.

The values above are taken from PMC5540273 (PLoS ONE, 2017).
